# From PubChem BioAssay (NCATS)
# Results filed as inconclusive are left out. Values without a mark were called inactive. Activity calls are given as the source filed them. Calls come from the whole dose curve; as a rule, active = well fitted inhibition curve with a large enough effect; inconclusive = small, poorly fitted or top-dose-only effect; inactive = flat fitted curve, though single readings scatter.
# System: NIH3T3
# Assay: qHTS assay to identify novel small-molecules to repurpose for Merkel cell carcinoma treatment (AID 1296009); note: nearly all actives have a fitted effect of over 60% in size
# Settings: MCC and control cell lines, CellTiter-Glo viability, 72 h; at 44.8 µM (top of the series) unless noted
# Summary of the method: (§1)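 qHTS format: cells treated with library compounds in DMSO across 8 (NPC) or 11 (MIPE) concentrations. Readout after 72 hr at 37 degree celsius was CellTiter-Glo luminescence.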
# % is set by controls: 0 for no effect and ±100 for the full control effect; potency is the fitted concentration of half-maximal effect.
row,Compound,outcome
1,CCc1c(C)[nH]c2c1C(=O)C(CN1CCOCC1)CC2 (stereo unspecified),inactive
2,CCCCNc1ccc(C(=O)OCCN(C)C)cc1,inactive
3,O=C(O)CCCCCCCC(=O)O,inactive
4,CC(C)[N+](C)(CCOC(=O)C1c2ccccc2Oc2ccccc21)C(C)C,inactive
5,O=C(O)CP(=O)(O)O,inactive
6,CCN(CC)CC(=O)Nc1c(C)cccc1C,inactive
7,NCCCNCCSP(=O)(O)O,inactive [at 9.27 µM]
8,c1ccc2c(c1)CCCC2C1=NCCN1 (stereo unspecified),inactive

# System: UISO
# Assay: as above
# Settings: MCC and control cell lines, CellTiter-Glo viability, 72 h; series mostly up to 46 µM; activity change, negative = cytotoxicity: at the top concentration
# Summary of the method: as §1
Compound,"activity change, negative = cytotoxicity",Potency
CCN1CCc2nc(N)oc2CC1,2.79%,–
CCn1cc(C(=O)O)c(=O)c2cc3c(cc21)OCO3,-8.7% [at 16.1 µM],–
CCc1c(C)[nH]c2c1C(=O)C(CN1CCOCC1)CC2 (stereo unspecified),8.57%,–
COC(=O)[C@@H](N)Cc1ccc(O)c(O)c1,-7.87%,–
CCOC(=O)c1cnc2c(cnn2CC)c1NN=C(C)C,28%,–
Cc1scc2c1N(C(=O)CN1CCN(C)CC1)c1ccccc1NC2=O,27.2%,–
CC(C)(C)NCC(O)c1cc(O)cc(O)c1 (stereo unspecified),-1.84%,–
C[N+](C)(C)CCOC(N)=O,6.48%,–
NC(=O)c1cn(Cc2c(F)cccc2F)nn1,27.5%,–
CC(=O)OC(C)C[N+](C)(C)C (stereo unspecified),5.83%,–
NC(Cc1ccc(Cl)cc1)C(=O)O (stereo unspecified),36.5% [at 0.597 µM],–
FC(F)(F)c1ccccc1-n1ccnc1,16.5%,–
CCCCNc1ccc(C(=O)OCCN(C)C)cc1,14.2%,–
O=C(O)CCCCCCCC(=O)O,5.8%,–
Nc1ncn([C@@H]2O[C@H](CO)[C@@H](O)[C@H]2O)c(=O)n1,–,9.44 µM (active)
CCN(CC)CCNC(=O)c1cc(S(C)(=O)=O)ccc1OC,35%,–
O=C(O)CN(CCOCCOCCN(CC(=O)O)CC(=O)O)CC(=O)O,21.4% [at 0.597 µM],–
CC(=O)[C@]1(O)Cc2c(O)c3c(c(O)c2[C@@H](O[C@H]2C[C@H](N)[C@H](O)[C@H](C)O2)C1)C(=O)c1ccccc1C3=O,–,0.422 µM (active)

Compound,"activity change, negative = cytotoxicity",Potency
CCN1CCC[C@H]1CNC(=O)c1c(O)c(Cl)cc(Cl)c1OC,-4.81%,–
CCCN(CCC)C(=O)C(CCC(=O)O)NC(=O)c1ccccc1 (stereo unspecified),14.1%,–
CN1C[C@H](C(=O)N[C@]2(C)O[C@@]3(O)[C@@H]4CCCN4C(=O)[C@H](Cc4ccccc4)N3C2=O)C[C@@H]2c3cccc4[nH]cc(c34)C[C@H]21,-3.83%,–
C[n+]1cc2c3c(ccc2c2ccc4cc5c(cc4c21)OCO5)OCO3,–,1.3 µM (active)
NC(N)=NC(=O)Cc1c(Cl)cccc1Cl,-19.8%,–
O=C(O)CN(CCN(CC(=O)O)CC(=O)O)CCN(CC(=O)O)CC(=O)O,36.6% [at 16.1 µM],–
CN=C(NC#N)NCCSCc1nc[nH]c1C,5.45%,–
NC/C=C/C(=O)O,27.6%,–
Cc1ccc(/C(=C\CN2CCCC2)c2ccccn2)cc1,-2.41%,–
CCCN(CCC)CCc1cccc2c1CC(=O)N2,34.9%,–
NC(=O)c1ncn([C@@H]2O[C@H](CO)[C@@H](O)[C@H]2O)c1O,-2.67%,–
CC(C)[N+](C)(CCOC(=O)C1c2ccccc2Oc2ccccc21)C(C)C,-35.1%,–
O=C(O)CP(=O)(O)O,7.3%,–
CCN(CC)CC(=O)Nc1c(C)cccc1C,-5.17%,–
NCCCNCCSP(=O)(O)O,-0.378% [at 9.22 µM],–
Brc1c(NC2=NCCN2)ccc2nccnc12,-16.3%,–
c1ccc2c(c1)CCCC2C1=NCCN1 (stereo unspecified),0.24%,–

# System: WaGa
# Assay: as above
# Settings: MCC and control cell lines, CellTiter-Glo viability, 72 h; series mostly up to 46 µM; activity change, negative = cytotoxicity: at the top concentration
# Summary of the method: as §1
Compound,"activity change, negative = cytotoxicity",Potency
CCN1CCc2nc(N)oc2CC1,5.23%,–
CCn1cc(C(=O)O)c(=O)c2cc3c(cc21)OCO3,6.53% [at 16.1 µM],–
CCOC(=O)c1cnc2c(cnn2CC)c1NN=C(C)C,1.05%,–
Cc1scc2c1N(C(=O)CN1CCN(C)CC1)c1ccccc1NC2=O,7.56%,–
CC(C)(C)NCC(O)c1cc(O)cc(O)c1 (stereo unspecified),-1.24%,–
CC1=C(C)C(=O)C(CCCCC#CCCCC#CCO)=C(C)C1=O,–,21.1 µM (active)
C[N+](C)(C)CCOC(N)=O,14%,–
NC(=O)c1cn(Cc2c(F)cccc2F)nn1,14%,–
CC(=O)OC(C)C[N+](C)(C)C (stereo unspecified),-15.5%,–
NC(Cc1ccc(Cl)cc1)C(=O)O (stereo unspecified),12.8% [at 0.597 µM],–
FC(F)(F)c1ccccc1-n1ccnc1,18.4%,–
CCCCNc1ccc(C(=O)OCCN(C)C)cc1,2.08%,–
O=C(O)CCCCCCCC(=O)O,1.12%,–
Nc1ncn([C@@H]2O[C@H](CO)[C@@H](O)[C@H]2O)c(=O)n1,–,16.8 µM (active)
CCN(CC)CCNC(=O)c1cc(S(C)(=O)=O)ccc1OC,17.5%,–
O=C(O)CN(CCOCCOCCN(CC(=O)O)CC(=O)O)CC(=O)O,12.3% [at 0.597 µM],–
CC(=O)[C@]1(O)Cc2c(O)c3c(c(O)c2[C@@H](O[C@H]2C[C@H](N)[C@H](O)[C@H](C)O2)C1)C(=O)c1ccccc1C3=O,–,0.106 µM (active)

Compound,"activity change, negative = cytotoxicity",Potency
CCN1CCC[C@H]1CNC(=O)c1c(O)c(Cl)cc(Cl)c1OC,18.7%,–
CCCN(CCC)C(=O)C(CCC(=O)O)NC(=O)c1ccccc1 (stereo unspecified),-4.58%,–
CN1C[C@H](C(=O)N[C@]2(C)O[C@@]3(O)[C@@H]4CCCN4C(=O)[C@H](Cc4ccccc4)N3C2=O)C[C@@H]2c3cccc4[nH]cc(c34)C[C@H]21,13.6%,–
C[n+]1cc2c3c(ccc2c2ccc4cc5c(cc4c21)OCO5)OCO3,–,1.03 µM (active)
NC(N)=NC(=O)Cc1c(Cl)cccc1Cl,-19.1%,–
O=C(O)CN(CCN(CC(=O)O)CC(=O)O)CCN(CC(=O)O)CC(=O)O,6.45% [at 16.1 µM],–
CN=C(NC#N)NCCSCc1nc[nH]c1C,-6.59%,–
NC/C=C/C(=O)O,14.4%,–
Cc1ccc(/C(=C\CN2CCCC2)c2ccccn2)cc1,-9.24%,–
CCCN(CCC)CCc1cccc2c1CC(=O)N2,8.58%,–
NC(=O)c1ncn([C@@H]2O[C@H](CO)[C@@H](O)[C@H]2O)c1O,5.64%,–
O=C(O)CP(=O)(O)O,7.03%,–
CCN(CC)CC(=O)Nc1c(C)cccc1C,-4.47%,–
NCCCNCCSP(=O)(O)O,14.2% [at 9.22 µM],–
Brc1c(NC2=NCCN2)ccc2nccnc12,5.87%,–
c1ccc2c(c1)CCCC2C1=NCCN1 (stereo unspecified),11%,–
